Results from paper PMC7862700, “An all-to-all approach to the identification of sequence-specific readers for epigenetic DNA modifications on cytosine”.

What was measured:
Assay in all cases: DAPPL (digital affinity profiling via proximity ligation, sequencing); 10 mM Tris-HCl pH 7.5, 50 mM NaCl, 1 mM DTT, 4% glycerol, room temperature, 30 min; GST-TFs on glutathione beads, 16-mer random dsDNA library, 0.1% formaldehyde crosslink after washing; high values mean tight binding
FLI1 = target: T1, FLI1 (Homo sapiens, UniProt Q01543 1-452); conditions: protein: recombinant; tags: N-terminal GST; dsDNA, one strand shown
T1 sequence: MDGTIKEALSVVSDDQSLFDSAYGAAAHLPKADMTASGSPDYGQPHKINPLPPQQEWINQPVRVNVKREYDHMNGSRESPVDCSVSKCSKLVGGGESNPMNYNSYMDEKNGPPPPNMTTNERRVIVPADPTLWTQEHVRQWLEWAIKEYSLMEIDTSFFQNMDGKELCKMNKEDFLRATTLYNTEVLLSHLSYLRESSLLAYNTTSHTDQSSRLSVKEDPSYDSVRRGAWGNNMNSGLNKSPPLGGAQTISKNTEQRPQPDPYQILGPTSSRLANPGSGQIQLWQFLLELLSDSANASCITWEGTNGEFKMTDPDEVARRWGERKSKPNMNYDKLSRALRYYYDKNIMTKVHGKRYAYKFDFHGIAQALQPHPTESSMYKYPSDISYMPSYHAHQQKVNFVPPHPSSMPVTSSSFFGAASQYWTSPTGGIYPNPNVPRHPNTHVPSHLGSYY
How it was run: (§1)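 The binding signal reported is, for every hexamer, its read frequency for a factor over its read frequency for the tag-only sample. Reads came from pools of yeast-expressed, GST-fused human transcription factors on glutathione beads, barcoded with DNA and mixed with that sample, which were incubated with 200 nmole of a random double-stranded 16-mer DNA library in Tris/NaCl/DTT/glycerol buffer at room temperature for 30 min. After washing, the pools were crosslinked with 0.1% formaldehyde, proximity-ligated with BsaI/T4 ligase for 1 h at 37 °C, PCR-amplified and sequenced on an Illumina NextSeq500.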

ELK1 = target: T2, ELK1 (Homo sapiens, UniProt P19419 1-428); conditions: protein: recombinant; tags: N-terminal GST; dsDNA, one strand shown
T2 sequence: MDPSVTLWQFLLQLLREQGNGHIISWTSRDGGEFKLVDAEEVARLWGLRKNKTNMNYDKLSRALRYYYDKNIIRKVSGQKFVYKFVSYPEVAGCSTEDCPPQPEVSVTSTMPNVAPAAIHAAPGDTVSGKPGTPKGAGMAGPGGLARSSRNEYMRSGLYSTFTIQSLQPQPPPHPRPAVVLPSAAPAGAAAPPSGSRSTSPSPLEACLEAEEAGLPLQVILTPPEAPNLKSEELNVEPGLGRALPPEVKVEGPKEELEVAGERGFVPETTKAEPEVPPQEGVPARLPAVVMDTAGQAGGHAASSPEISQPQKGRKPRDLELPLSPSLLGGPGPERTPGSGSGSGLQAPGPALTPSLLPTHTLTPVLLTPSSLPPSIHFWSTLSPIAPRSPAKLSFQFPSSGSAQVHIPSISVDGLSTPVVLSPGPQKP
How it was run: as §1

GABPA = target: T3, GABPA (Homo sapiens, UniProt Q06546 1-454); conditions: protein: recombinant; tags: N-terminal GST; dsDNA, one strand shown
T3 sequence: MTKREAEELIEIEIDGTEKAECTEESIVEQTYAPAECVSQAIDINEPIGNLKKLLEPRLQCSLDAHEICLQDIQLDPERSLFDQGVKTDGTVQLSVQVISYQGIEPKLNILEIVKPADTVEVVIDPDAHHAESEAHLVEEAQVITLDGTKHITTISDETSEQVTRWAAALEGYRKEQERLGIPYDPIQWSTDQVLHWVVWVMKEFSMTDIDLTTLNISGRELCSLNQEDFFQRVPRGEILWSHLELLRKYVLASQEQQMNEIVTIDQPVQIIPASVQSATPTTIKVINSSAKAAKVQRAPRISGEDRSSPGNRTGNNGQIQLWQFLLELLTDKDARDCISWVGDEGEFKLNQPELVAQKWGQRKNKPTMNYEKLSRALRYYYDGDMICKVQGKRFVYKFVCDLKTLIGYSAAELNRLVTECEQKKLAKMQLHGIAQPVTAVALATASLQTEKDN
How it was run: as §1

ERG = target: T4, ERG (Homo sapiens, UniProt P11308 1-479); conditions: protein: recombinant; tags: N-terminal GST; dsDNA, one strand shown
T4 sequence: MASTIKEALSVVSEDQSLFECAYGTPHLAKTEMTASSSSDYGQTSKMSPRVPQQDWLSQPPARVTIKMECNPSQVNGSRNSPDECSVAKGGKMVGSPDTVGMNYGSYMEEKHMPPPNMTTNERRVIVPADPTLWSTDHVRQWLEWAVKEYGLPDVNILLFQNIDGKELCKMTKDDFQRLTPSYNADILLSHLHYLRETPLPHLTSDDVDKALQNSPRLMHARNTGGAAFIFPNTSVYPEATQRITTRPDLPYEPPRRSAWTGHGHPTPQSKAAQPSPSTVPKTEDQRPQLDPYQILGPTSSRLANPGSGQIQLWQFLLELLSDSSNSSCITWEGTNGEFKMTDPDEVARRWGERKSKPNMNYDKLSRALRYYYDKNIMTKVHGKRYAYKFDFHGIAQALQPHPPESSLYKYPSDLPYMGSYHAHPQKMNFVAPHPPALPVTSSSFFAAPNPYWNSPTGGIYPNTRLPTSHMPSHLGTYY
How it was run: as §1

ELF1 = ELF1 (Homo sapiens, UniProt P32519 1-619); conditions: protein: recombinant; tags: N-terminal GST; dsDNA, one strand shown
ELF1, sequence (P32519 whole entry): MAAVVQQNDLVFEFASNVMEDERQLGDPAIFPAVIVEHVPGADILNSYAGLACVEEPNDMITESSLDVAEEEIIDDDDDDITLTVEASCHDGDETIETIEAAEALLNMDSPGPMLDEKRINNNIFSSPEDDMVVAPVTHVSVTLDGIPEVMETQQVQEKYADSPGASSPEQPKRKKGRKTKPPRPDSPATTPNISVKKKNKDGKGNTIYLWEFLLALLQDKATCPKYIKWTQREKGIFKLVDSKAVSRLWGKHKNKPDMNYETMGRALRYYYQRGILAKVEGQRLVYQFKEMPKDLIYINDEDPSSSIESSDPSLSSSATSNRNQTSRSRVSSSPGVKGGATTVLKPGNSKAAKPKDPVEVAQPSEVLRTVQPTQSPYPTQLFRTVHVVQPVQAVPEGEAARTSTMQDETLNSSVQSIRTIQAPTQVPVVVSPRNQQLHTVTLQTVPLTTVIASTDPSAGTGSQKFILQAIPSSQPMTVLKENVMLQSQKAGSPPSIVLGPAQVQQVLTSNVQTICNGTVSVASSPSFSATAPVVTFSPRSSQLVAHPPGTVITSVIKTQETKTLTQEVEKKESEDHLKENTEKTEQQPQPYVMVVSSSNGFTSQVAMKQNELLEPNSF
How it was run: as §1

EHF = target: T5, EHF (Homo sapiens, UniProt Q9NZC4 1-300); conditions: protein: recombinant; tags: N-terminal GST; dsDNA, one strand shown
T5 sequence: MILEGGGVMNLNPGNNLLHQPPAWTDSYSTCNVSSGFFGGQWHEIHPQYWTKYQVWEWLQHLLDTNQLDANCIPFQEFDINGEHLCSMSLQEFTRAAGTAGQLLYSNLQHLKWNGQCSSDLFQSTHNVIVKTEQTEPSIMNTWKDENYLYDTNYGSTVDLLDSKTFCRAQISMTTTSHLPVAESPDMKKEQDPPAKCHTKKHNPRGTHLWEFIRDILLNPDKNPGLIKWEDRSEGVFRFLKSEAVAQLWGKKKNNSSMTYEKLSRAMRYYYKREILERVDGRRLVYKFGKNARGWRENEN
How it was run: as §1

SPI1 = SPI1 (Homo sapiens, UniProt P17947 1-270); conditions: protein: recombinant; tags: N-terminal GST; dsDNA, one strand shown
How it was run: as §1

SPIB = SPIB (Homo sapiens, UniProt Q01892 1-262); conditions: protein: recombinant; tags: N-terminal GST; dsDNA, one strand shown
SPIB, sequence (Q01892 whole entry): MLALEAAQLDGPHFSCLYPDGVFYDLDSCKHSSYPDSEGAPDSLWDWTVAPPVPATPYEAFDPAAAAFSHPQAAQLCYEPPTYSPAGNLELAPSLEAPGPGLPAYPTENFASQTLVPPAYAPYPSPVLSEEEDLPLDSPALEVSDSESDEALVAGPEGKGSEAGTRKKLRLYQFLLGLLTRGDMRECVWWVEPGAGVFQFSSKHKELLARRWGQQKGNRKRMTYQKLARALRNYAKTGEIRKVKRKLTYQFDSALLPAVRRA
How it was run: as §1

ELK3 = target: T6, ELK3 (Homo sapiens, UniProt P41970 1-407); conditions: protein: recombinant; tags: N-terminal GST; dsDNA, one strand shown
T6 sequence: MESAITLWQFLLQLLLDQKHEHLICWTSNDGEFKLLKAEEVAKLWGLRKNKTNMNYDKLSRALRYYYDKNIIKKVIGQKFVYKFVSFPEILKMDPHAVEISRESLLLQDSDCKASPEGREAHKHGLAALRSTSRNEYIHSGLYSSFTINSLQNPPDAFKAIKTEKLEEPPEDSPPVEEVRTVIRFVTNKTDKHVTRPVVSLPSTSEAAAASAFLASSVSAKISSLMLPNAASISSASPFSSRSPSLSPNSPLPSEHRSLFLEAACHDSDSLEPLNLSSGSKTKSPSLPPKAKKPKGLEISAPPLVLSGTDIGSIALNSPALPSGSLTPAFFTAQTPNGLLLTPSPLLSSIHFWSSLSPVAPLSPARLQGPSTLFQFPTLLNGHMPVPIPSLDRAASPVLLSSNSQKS
How it was run: as §1

FEV = target: T7, FEV (Homo sapiens, UniProt Q99581 1-238); conditions: protein: recombinant; tags: N-terminal GST; dsDNA, one strand shown
T7 sequence: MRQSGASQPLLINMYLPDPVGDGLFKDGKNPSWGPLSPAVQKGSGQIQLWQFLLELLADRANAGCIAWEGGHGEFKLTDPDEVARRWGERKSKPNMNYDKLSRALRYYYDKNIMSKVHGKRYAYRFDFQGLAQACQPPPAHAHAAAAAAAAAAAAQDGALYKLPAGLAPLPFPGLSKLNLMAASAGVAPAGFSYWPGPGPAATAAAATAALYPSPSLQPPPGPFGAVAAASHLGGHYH
How it was run: as §1

ETV5 = ETV5 (Homo sapiens, UniProt P41161 1-510); conditions: protein: recombinant; tags: N-terminal GST; dsDNA, one strand shown
ETV5, sequence (P41161 whole entry): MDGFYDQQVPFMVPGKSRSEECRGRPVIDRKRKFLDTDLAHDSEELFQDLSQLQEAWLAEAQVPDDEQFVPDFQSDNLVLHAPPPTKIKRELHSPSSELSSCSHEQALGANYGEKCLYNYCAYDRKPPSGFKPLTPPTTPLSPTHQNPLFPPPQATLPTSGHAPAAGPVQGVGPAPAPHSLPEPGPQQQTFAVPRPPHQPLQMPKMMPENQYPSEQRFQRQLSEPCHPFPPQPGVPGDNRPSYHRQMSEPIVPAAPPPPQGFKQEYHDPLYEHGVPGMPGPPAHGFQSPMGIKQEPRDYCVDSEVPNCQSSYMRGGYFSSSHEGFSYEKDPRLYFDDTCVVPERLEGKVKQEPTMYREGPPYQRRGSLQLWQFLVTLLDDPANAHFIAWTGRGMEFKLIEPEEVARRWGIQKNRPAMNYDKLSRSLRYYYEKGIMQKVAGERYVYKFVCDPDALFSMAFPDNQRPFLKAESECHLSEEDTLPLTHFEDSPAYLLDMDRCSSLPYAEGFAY
How it was run: as §1

HSF1 = HSF1 (Homo sapiens, UniProt Q00613 1-529); conditions: protein: recombinant; tags: N-terminal GST; chain copies: 3; dsDNA, one strand shown
HSF1, sequence (Q00613 whole entry): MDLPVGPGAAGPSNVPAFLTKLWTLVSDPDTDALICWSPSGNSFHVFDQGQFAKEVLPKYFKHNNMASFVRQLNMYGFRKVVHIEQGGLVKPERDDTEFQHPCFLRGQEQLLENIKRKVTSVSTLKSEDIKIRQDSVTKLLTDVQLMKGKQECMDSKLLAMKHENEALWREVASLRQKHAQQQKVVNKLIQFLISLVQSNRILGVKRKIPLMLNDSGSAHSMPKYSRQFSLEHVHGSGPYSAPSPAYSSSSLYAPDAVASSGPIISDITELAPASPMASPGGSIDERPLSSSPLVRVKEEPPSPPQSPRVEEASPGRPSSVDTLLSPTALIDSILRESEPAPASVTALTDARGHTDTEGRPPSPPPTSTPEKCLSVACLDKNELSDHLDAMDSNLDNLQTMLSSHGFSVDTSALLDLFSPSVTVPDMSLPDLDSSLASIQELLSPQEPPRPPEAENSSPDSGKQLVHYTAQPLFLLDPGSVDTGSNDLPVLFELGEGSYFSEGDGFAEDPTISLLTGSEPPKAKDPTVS
How it was run: as §1

ELF4 = ELF4 (Homo sapiens, UniProt Q99607 1-663); conditions: protein: recombinant; tags: N-terminal GST; dsDNA, one strand shown
ELF4, sequence (Q99607 whole entry): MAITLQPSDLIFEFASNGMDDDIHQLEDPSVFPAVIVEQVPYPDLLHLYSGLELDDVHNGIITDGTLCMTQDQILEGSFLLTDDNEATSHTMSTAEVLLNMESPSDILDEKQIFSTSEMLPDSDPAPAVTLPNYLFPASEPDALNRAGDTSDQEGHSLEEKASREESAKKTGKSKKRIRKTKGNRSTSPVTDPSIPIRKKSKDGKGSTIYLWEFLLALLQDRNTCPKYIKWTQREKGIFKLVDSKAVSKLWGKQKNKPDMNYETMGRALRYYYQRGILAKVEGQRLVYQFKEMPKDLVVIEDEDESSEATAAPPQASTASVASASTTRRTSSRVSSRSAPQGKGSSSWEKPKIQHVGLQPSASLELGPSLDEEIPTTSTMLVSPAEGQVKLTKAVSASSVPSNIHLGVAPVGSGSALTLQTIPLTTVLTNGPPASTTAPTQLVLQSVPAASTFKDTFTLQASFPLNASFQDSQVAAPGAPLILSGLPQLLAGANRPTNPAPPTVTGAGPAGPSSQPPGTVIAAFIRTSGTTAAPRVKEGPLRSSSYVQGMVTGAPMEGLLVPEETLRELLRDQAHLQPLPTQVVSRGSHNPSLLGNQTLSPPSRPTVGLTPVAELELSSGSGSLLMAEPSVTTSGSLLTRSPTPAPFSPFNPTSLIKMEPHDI
How it was run: as §1

ELK4 = target: T8, ELK4 (Homo sapiens, UniProt P28324-2 1-405); conditions: protein: recombinant; tags: N-terminal GST; dsDNA, one strand shown
T8 sequence: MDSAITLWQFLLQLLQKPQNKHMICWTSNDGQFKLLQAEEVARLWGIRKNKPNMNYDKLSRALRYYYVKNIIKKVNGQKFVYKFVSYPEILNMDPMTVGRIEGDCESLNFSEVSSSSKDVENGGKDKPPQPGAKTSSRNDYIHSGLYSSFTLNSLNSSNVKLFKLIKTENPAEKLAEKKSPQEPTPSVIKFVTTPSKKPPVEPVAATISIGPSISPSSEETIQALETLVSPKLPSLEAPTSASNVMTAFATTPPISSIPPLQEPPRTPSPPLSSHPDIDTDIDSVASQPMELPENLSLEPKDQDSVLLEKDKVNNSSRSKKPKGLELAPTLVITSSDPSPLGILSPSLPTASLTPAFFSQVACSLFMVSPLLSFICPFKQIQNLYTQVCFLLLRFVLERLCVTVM
How it was run: as §1

ETV2 = target: T9, ETV2 (Homo sapiens, UniProt O00321 1-342); conditions: protein: recombinant; tags: N-terminal GST; dsDNA, one strand shown
T9 sequence: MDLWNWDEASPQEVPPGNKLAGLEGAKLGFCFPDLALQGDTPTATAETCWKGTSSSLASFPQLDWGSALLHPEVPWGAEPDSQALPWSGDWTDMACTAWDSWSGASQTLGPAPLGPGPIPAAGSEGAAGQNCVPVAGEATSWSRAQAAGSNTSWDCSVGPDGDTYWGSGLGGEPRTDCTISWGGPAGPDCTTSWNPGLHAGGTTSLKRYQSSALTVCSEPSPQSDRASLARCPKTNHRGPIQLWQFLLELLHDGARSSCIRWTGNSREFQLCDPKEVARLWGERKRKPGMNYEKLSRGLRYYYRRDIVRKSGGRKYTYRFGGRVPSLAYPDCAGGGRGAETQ
How it was run: as §1

ELF3 = target: T10, ELF3 (Homo sapiens, UniProt P78545 1-371); conditions: protein: recombinant; tags: N-terminal GST; dsDNA, one strand shown
T10 sequence: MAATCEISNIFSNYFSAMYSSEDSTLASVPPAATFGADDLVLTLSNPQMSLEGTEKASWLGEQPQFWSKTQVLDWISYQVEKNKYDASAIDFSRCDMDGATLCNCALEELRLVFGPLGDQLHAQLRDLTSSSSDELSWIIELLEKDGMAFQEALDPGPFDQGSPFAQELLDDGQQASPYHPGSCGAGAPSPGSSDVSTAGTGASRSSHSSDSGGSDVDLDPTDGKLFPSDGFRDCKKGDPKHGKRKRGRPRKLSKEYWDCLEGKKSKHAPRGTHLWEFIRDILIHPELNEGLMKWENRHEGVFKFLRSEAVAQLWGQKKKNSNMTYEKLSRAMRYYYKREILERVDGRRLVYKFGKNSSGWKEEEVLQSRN
How it was run: as §1

CRX = CRX (Homo sapiens, UniProt O43186 1-299); conditions: protein: recombinant; tags: N-terminal GST; dsDNA, one strand shown
CRX, sequence (O43186 whole entry): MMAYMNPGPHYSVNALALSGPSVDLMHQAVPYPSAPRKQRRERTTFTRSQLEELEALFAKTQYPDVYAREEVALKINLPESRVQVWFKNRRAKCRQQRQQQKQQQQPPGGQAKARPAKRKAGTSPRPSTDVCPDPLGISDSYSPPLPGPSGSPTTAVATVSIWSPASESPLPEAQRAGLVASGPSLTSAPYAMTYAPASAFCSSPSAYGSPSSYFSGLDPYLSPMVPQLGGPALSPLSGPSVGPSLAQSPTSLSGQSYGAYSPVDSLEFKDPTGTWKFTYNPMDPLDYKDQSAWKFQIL
How it was run: as §1

ETV1 = ETV1 (Homo sapiens, UniProt P50549 1-477); conditions: protein: recombinant; tags: N-terminal GST; dsDNA, one strand shown
ETV1, sequence (P50549 whole entry): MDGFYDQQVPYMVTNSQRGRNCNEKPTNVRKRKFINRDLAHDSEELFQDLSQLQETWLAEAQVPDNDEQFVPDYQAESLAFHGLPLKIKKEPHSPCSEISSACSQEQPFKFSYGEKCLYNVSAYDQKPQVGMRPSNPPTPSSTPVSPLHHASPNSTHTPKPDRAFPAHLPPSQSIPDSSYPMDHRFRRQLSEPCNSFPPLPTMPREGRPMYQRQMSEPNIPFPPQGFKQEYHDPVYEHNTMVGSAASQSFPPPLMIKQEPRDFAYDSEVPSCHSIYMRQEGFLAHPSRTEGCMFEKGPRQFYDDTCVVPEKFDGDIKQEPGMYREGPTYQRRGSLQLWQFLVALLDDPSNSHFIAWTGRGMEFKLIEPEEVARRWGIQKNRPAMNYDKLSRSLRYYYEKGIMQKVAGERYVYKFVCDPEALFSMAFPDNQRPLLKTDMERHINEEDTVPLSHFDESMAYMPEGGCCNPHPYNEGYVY
How it was run: as §1

ATTAGG was tested. Which binding signal (FLI1) did it give?
The binding signal was 1.06 fold enrichment (6-mer frequency, TF over GST control).

What about the binding signal (ELK1) of the same sequence?
Its binding signal is 1.06 fold enrichment (6-mer frequency, TF over GST control).

What about the binding signal (GABPA) of the same sequence?
Its binding signal is 1.1 fold enrichment (6-mer frequency, TF over GST control).

And the binding signal (ERG)?
The binding signal was 1.05 fold enrichment (6-mer frequency, TF over GST control).

What about the binding signal (ELF1) of the same sequence?
Its binding signal is 1.06 fold enrichment (6-mer frequency, TF over GST control).

And the binding signal (EHF)?
Its binding signal is 1.1 fold enrichment (6-mer frequency, TF over GST control).

And the binding signal (SPI1)?
Its binding signal is 1.07 fold enrichment (6-mer frequency, TF over GST control).

And the binding signal (SPIB)?
Its binding signal is 1.06 fold enrichment (6-mer frequency, TF over GST control).

What about the binding signal (ELK3) of the same sequence?
The binding signal was 1.1 fold enrichment (6-mer frequency, TF over GST control).

What about the binding signal (FEV) of the same sequence?
The binding signal was 1.01 fold enrichment (6-mer frequency, TF over GST control).

What about the binding signal (ETV5) of the same sequence?
The binding signal was 1.11 fold enrichment (6-mer frequency, TF over GST control).

And the binding signal (HSF1)?
Its binding signal is 1.57 fold enrichment (6-mer frequency, TF over GST control).

What about the binding signal (ELF4) of the same sequence?
Its binding signal is 1.07 fold enrichment (6-mer frequency, TF over GST control).

And the binding signal (ELK4)?
The binding signal was 1.06 fold enrichment (6-mer frequency, TF over GST control).

What about the binding signal (ETV2) of the same sequence?
The binding signal was 1.05 fold enrichment (6-mer frequency, TF over GST control).

And the binding signal (ELF3)?
The binding signal was 1.04 fold enrichment (6-mer frequency, TF over GST control).

What about the binding signal (CRX) of the same sequence?
The binding signal was 2.38 fold enrichment (6-mer frequency, TF over GST control).

What about the binding signal (ETV1) of the same sequence?
The binding signal was 1.01 fold enrichment (6-mer frequency, TF over GST control).
